CYP2C9 inhib = inhibitors of human CYP2C9; P11712; CYP2C9 Supersomes, luciferin-H conversion, luminescence; inhibition, % at 5 µM; actives 20% (n = 96,000);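 active = blocking of liver enzyme CYP2C9 beyond about 50% at 5 µM, limit read from the data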
Target sequence (P11712 whole entry, looked up): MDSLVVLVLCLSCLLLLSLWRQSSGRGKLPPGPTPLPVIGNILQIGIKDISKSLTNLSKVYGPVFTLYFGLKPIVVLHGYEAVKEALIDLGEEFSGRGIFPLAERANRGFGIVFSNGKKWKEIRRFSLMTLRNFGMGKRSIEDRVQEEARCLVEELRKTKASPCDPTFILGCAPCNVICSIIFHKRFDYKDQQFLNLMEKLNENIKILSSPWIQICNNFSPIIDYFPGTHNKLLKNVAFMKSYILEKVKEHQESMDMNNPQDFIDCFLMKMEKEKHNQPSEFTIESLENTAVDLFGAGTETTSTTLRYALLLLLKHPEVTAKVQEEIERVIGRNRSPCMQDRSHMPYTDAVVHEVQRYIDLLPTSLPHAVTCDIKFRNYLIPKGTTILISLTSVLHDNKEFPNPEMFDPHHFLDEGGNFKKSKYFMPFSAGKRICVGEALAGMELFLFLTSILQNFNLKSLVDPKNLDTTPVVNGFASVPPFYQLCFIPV
Cav32 inh = blocks human Cav3.2 T-type calcium channel | O95180 | Cav3.2-expressing cells, Fluo-4 calcium fluorescence FDSS; active compounds read low | B-score at 10 µM | actives 4% (n = 100,000);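 active = single-dose well whose peak fluorescence ratio is a statistical outlier from its plate by either plate-standardised score or position-corrected B-score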
CYP2C19 act = increases human CYP2C19 enzyme activity; activation factor at 5 µM; recombinant CYP2C19, luciferin-H EGE luminescence; active compounds read high; 0 = fully inhibited enzyme, 1 = untreated enzyme; P33261; 96,000 tested, under 10 active; AID 1025;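 active = activation factor of at least 2 at 5 µM in the primary screen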;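 note: 0 = wells with 2.5 mM tranylcypromine and 1 = vehicle-only wells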
CYP2C19 inhib = inhibitors of human CYP2C19 | P33261 | CYP2C19 Supersomes, luciferin-H EGE luminescence, 30 min | inhibition, % at 5 µM | actives 21% (n = 96,000);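 active = CYP2C19 inhibition above a set limit at 5 µM in the primary screen, cut at about 50% in these data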;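 note: plate controls were negative control wells for no effect and 2.5 mM tranylcypromine positive control for full effect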
PTK2B oligo ant = antagonists of human Pyk2 oligomerization. Q293 cells, Pyk2 FERM NanoBiT luminescence; active compounds read low. z-score (the deposit names both 25 µM and 10 µM). actives 0.83% (n = 99,000). AID 1347419;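 active = Z-score of -3 or lower, scaled per plate to the spread of control and sample wells; inactive = z-score above -3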;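 note: negative z-score means lost luminescence so less FERM oligomerization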
CYP2C9 act = CYP2C9 (human) activation | P11712 | recombinant CYP2C9, luciferin-H conversion, luminescence; active compounds read high; factor 1 = untreated enzyme, 0 = blocked | activation factor at 5 µM | actives 1.4% (n = 96,000) | AID 1024;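 active = activation factor of 2 or more for CYP2C9 at a 5 µM dose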;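 note: 0 = sulfaphenazole-blocked wells and 1 = vehicle-only wells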
The depositor's hits bear a star; · = no result shown. Only some compounds are listed: those with a hit (about 27% of all), similar ones and a draw of the others.

SMILES	CYP2C9 inhib	Cav32 inh	CYP2C19 act	CYP2C19 inhib	PTK2B oligo ant	CYP2C9 act
Cn1c(CCNC(=O)c2ccco2)nc2cc(NS(=O)(=O)c3ccc(Cl)cc3)ccc21	98*	-0.95	0.1	89*	1.7	0
CCc1ccc(OCC(=O)N/N=C/c2cc([N+](=O)[O-])ccc2N2CCOCC2)cc1	·	·	·	·	-0.25	·
Cc1csc(SCC(=O)Nc2ccc(Cl)cn2)n1	59*	-5.1*	0.1	86*	1.5	0.4
COc1ccc(-n2c(SCCC(=O)O)nnc2-c2ccncc2)cc1	35	0.5	0.8	24	-0.32	0.7
CCCCCn1c(CN2CCN(c3cc(Cl)ccc3C)CC2)nc2c1c(=O)[nH]c(=O)n2C	24	-4.4*	0.9	15	-0.26	0.8
COc1ccccc1-c1cc(-c2cc(Cl)ccc2O)n[nH]1	11	·	0.9	8	0.76	0.9
Cc1ccc(C2(C)NC(=O)N(CCOc3ccccc3)C2=O)cc1 (centres undefined)	-2	-3.3*	0.2	77*	-1.4	1
O=C1C2C3CCC(C3NCc3ccccc3)C2C(=O)N1Cc1ccccc1 (centres undefined)	24	-2.6	0.7	33	0.13	0.8
Cc1ccc(N(C)S(=O)(=O)c2cccc(C(=O)NC3=NCCS3)c2)cc1	69*	-0.22	0.6	41	-2.3	0.3
COC(=O)c1cc(Br)c(=O)n(Cc2cccnc2)c1	16	0.0081	0.8	21	0.96	0.8
CCOC(=O)CCSc1nnc(-c2cccnc2)n1-c1ccccc1OC	22	0.69	0.5	54*	-0.47	0.8
CCC(c1nnnn1C(C)(C)C)N(Cc1ccco1)Cc1cc2cccc(C)c2[nH]c1=O (centres undefined)	38	-1.7	0.6	42	0.3	0.6
COc1ccc(NC(=O)COc2ccccc2)c(OC)c1	84*	-1.1	0.1	92*	-0.33	0.2
CCCOc1ccc(C(C)=O)cc1CSc1nc(O)cc(=O)[nH]1	75*	1.4	0.9	9	0.7	0.3
O=C(O)CCC(=O)Nc1ccc(N2CCCCC2)c(C(=O)O)c1	·	0.59	·	·	-0.2	·
Cc1ccc(=O)n(C(C(=O)NCc2ccco2)C(=O)c2ccc(F)cc2)c1 (centres undefined)	-9	-0.13	0.9	6	-0.08	1.1
O=C(O)CCC(=O)N1CCc2cc(S(=O)(=O)N(CCc3ccccc3)Cc3ccccc3)ccc21	12	-2.3	1	0	-1.1	0.9
COc1ccc(N2CCN(C(=O)C3CCC(Cn4c(=S)[nH]c5ccccc5c4=O)CC3)CC2)cc1 (centres undefined)	81*	-3.8	0.2	83*	-0.14	0.2
Cn1c(SCC(=O)NCc2ccc3c(c2)OCO3)nc2scc(-c3cccs3)c2c1=O	80*	-0.9	0.8	23	-1.1	0.2
COc1ccc(S(=O)(=O)Cc2ccc(C(=O)N3CCN(c4cccc(C)c4)C(C)C3)o2)cc1 (centres undefined)	90*	-2	0.4	58*	·	0.1
O=C(O)c1cc(-c2ccccc2)n[nH]1	·	0.28	·	·	·	·
O=C1c2ccccc2C(=O)N1c1ccc(-c2nc3ccccc3o2)cc1	-6	0.58	1.1	-12	·	1.1
Cn1c(CCNC(=O)c2ccccc2)nc2cc(NC(=O)C3CCCCC3)ccc21	20	1.7	0.9	10	0.29	0.8
CC(C)CN(CC(C)C)S(=O)(=O)N1CCC(C(=O)NC2CCCCCCC2)CC1	9	-2.3	1	3	0.45	0.9
COC(=O)[C@@]1(Cc2ccc(OC)cc2)[C@H]2c3cc(C(=O)N4CCCC4)n(CCN4CCNC4=O)c3C[C@H]2CN1C(=O)c1ccccc1	·	0.83	·	·	·	·
SMILES	CYP2C9 inhib	Cav32 inh	CYP2C19 act	CYP2C19 inhib	PTK2B oligo ant	CYP2C9 act
O=C(NC(NC(=S)Nc1ccc(Cl)c(Cl)c1)C(Cl)(Cl)Cl)c1ccco1 (centres undefined)	100*	-3.5	0.3	72*	-2.2	0
O=C(NC1CCCC1)C1CCCN1C(=O)Nc1ccc(Cl)cc1 (centres undefined)	3	0.94	0.7	27	1	1
CCn1c(SCC(=O)OC)nnc1-c1ccncc1	·	0.019	·	·	-0.25	·
N#CC1=C(N)C(C#N)(C#N)C2(C(=O)Nc3ccccc32)C2CCCC=C12 (centres undefined)	55*	-1.3	0.6	35	-0.64	0.4
Cc1ccc(C(=O)Nc2ccncc2)o1	38	0.3	0.3	73*	0.22	0.6
c1ccc(CN2CCN(C3=Nc4cccc5cccc3c45)CC2)cc1	14	-0.22	0.4	57*	0.4	0.9
CCc1ccc(-c2cc(C(=O)NN3CCOCC3)c3ccccc3n2)cc1	54*	0.34	0.9	10	-0.14	0.5
CCCCN(CC)S(=O)(=O)c1ccc(C(=O)Nc2nnc(-c3ccccc3Cl)o2)cc1	69*	-3	0.9	11	-2.7	0.3
Cc1ccc(N(C(=O)Cn2nnc(-c3ccc(C)o3)n2)C(C(=O)NC2CCCC2)c2ccco2)cc1 (centres undefined)	27	-1.2	0.9	11	-0.24	0.7
CCOc1ccc(N2C(=O)CC(Sc3ncccn3)C2=O)cc1 (centres undefined)	-6	1.3	1	-3	-0.11	1.1
Cc1n[nH]c(C)c1Sc1ccccc1N=Cc1cc(Cl)cc([N+](=O)[O-])c1O	26	-6.9*	0.8	19	-0.52	0.7
COc1cccc(NC(=O)Cn2c(SCC(=O)N3CCOCC3)nc3ccccc32)c1	80*	1.1	0.3	71*	-0.13	0.2
O=C(CSc1nccn1-c1ccc(F)cc1)Nc1ccc2c(c1)OCO2	32	-1.1	0.5	52*	-0.63	0.7
O=C(CSc1nc(Nc2ccccc2)nc(N2CCOCC2)n1)Nc1ccc([N+](=O)[O-])cc1	77*	-3.6	0.5	53*	-1.8	0.2
CCOC(=O)c1nn(-c2ccccc2C)c(=O)c(C#N)c1C	8	0.69	0.4	65*	0.38	0.9
CC(C(=O)Nc1cccc([N+](=O)[O-])c1)N1CCN(C/C=C/c2ccccc2)CC1 (centres undefined)	·	·	·	·	1.2	·
COc1cc(C(=O)OCC(=O)NC2CCS(=O)(=O)C2)ccc1OCc1c(C)noc1C (centres undefined)	·	·	·	·	0.07	·
COC(=O)c1ccccc1NC(=O)C1CCCN(S(=O)(=O)c2ccccc2)C1 (centres undefined)	33	-0.62	0.6	43	-1.4	0.7
CCOC(=O)C1CCN(C(=O)c2cnn3c(C)cc(C)nc23)CC1	13	0.4	1	4	-0.03	0.9
Cc1cc(C(C)(C)C)cc(S(=O)(=O)NCC(=O)O)c1C	-134	0.01	0.9	14	-0.75	2.3*
O=C(c1ccc(N2C(=O)CCC2=O)cc1)N1CCN(c2ccccc2)CC1	23	-0.12	1	2	0.7	0.8
CCOc1ccc(C(=O)N2CCC(C(=O)c3ccc4c(c3)OCCO4)CC2)cc1	55*	-0.93	0.2	85*	-2.6	0.4
O=C(O)CCNc1cc2ccccc2cc1C(=O)O	8	0.82	0.9	12	0	0.9
O=C(Nc1ccc2c(c1)OCO2)C1CCCN1C(=O)NCc1ccccc1 (centres undefined)	72*	0.26	0	97*	-1.1	0.3
CCCCC1(O)CC(C(F)(F)F)=NN1C(=O)COc1ccccc1 (centres undefined)	·	-4.2	·	·	0.05	·
O=C(O)CCn1cnc2ccccc2c1=O	-3	-0.02	0.8	15	0.96	1
COc1ccc(CCNC(=O)C2CC(c3ccccc3F)=NO2)cc1 (centres undefined)	·	-0.72	·	·	·	·
C/C(N)=C(/C#N)C(=O)CSc1nnc(Nc2cccc(C)c2C)s1	66*	-0.069	0.3	66*	-1.4	0.3
